Pf growth 48h – P. falciparum growth inhibition at 48 hours (one generation). 310,000 compounds, 5.9% hits. P. falciparum luciferase growth in erythrocytes, 48 h. Potency, µM (highest dose often 28.7 µM), usual class: inhibitors
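Cell-based growth assay: transgenic P. falciparum expressing firefly luciferase, cultured in red cells within RPMI 1640 containing 0.5% w/v Albumax, 24 mM bicarbonate and gentamycin. A drop in luciferase activity indicates inhibition.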
HCMV inh – inhibitors of human cytomegalovirus; 410,000 compounds, 4.5% hits; activity change, negative = inhibition, % at 57.5 µM; HFF cells, HCMV-luciferase reporter, 72 h; stronger effect = lower value; in the data active = activity change below about -60%; inconclusive = no clear call, values can overlap the other calls; inactive = above about -39%
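After 16 h attachment at 37C, HFF cells received test compound and HCMV-luciferase (1 PFU/cell); reporter luminescence read 72 h later, data normalized against buffer-only and known inhibitor Salinomycin.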
HCV inh – blocks hepatitis C virus | Huh7.5.1 HCVcc-Cre infection, luciferase reporter, 44 h | Potency, µM (titrated, usually from 41.8 µM), actives largely listed as inhibitors | 340,000 compounds, 3.4% hits | AID 651820
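A cell-based infection assay in which seeded cells (1,000 per well) receive test compound after 4 h, are inoculated with HCVcc-Cre at approximately 0.5 moi, and are incubated 44 h before luminescence detection.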
Pf growth 96h – P. falciparum growth inhibition at 96 hour, primary screen for plastid delayed-death inhibitors. 320,000 compounds, 6.9% hits. Potency, µM (series often up to 28.7 µM), most hits filed as inhibitors. P. falciparum luciferase reporter growth, 96 h
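Infected RBCs, 2% Hct / 0.05% parasitemia final; luciferase-reporter P. falciparum; cpd 96 h, 37 C, 5% CO2; luciferase detection reagent; luminescence.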
Sm TGR inh – blocks Schistosoma mansoni thioredoxin glutathione reductase. 360,000 compounds, 3% hits. Q962Y6. AID 485364. purified TGR, DTNB reduction, TNB absorbance 405 nm. Potency, µM (series often up to 114 µM), most hits filed as inhibitors; also: nearly all actives have a fitted effect of over 60% in size
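TGR 20 nM + NADPH 100 uM (dispensed conc.), cpd preinc 15 min RT; start with NADPH (500 uM addition) then DTNB (15 mM addition). Kinetic TNB absorbance, 405 nm filter. Four-parameter Hill fit across titration.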
SARS PLpro yeast – blocks SARS-CoV papain-like protease in a yeast assay; S. cerevisiae expressing SARS-CoV PLpro, growth rescue; Potency, µM (doses to about 32.9 µM), most hits filed as activators; 330,000 compounds, 0.19% hits; AID 485353; calls by dose curve; also: nearly all actives have a fitted effect of over 55% in size
Numbers stand for hits. Most compounds without a hit are left out; they make up all but 15% or so of the library. Unless noted, calls follow the shape of the dose curve; as a rule, active = well fitted curve in the direction sought with a large enough effect; inconclusive = small, poorly fitted or top-dose-only effect, or another doubt; inactive = no such curve, though single readings can be large; an effect the other way counts as inactive or inconclusive.

Screening COc1ccc(NC(=O)CN(C)S(=O)(=O)c2ccc3c(c2)CC(C)N3C(C)=O)cc1OC (centres undefined) returned Pf growth 48h inactive, HCMV inh inactive, HCV inh inactive, Pf growth 96h inactive, Sm TGR inh inactive and SARS PLpro yeast inactive.
`CCOc1ccccc1NC(=O)c1ccc(C(=O)Nc2ccccc2OCC)cc1` gave HCMV inh inactive and Sm TGR inh inactive.
For CCCC(=O)C1=C(O)C(C(=O)OC)C(C)(C)CC1=Nc1cccc2ccccc12 (centres undefined) the results were Pf growth 48h 5.2µM, HCMV inh inactive, HCV inh inconclusive, Pf growth 96h inactive, Sm TGR inh inactive and SARS PLpro yeast inactive.
Screening CCc1[nH]nc2c1C(c1cccc(OC(=O)N3CCOCC3)c1)C(C#N)=C(N)O2 (centres undefined) returned Pf growth 48h inactive, HCMV inh inactive, HCV inh inactive, Pf growth 96h inactive, Sm TGR inh inactive and SARS PLpro yeast inactive.
Cc1ccc(NC(=O)COc2coc(CN3CCN(c4ccccc4)CC3)cc2=O)cc1 was read as Pf growth 48h inconclusive, HCMV inh inactive, HCV inh inconclusive, Pf growth 96h 4.7µM, Sm TGR inh inactive and SARS PLpro yeast inactive.
`Cn1c(SCc2cc([N+](=O)[O-])cc3c2OCOC3)nnc1-c1ccccn1` gave Pf growth 48h inactive, HCMV inh inactive, HCV inh inactive, Pf growth 96h inconclusive, Sm TGR inh inactive and SARS PLpro yeast inactive.
`COc1ccc(C)cc1NC(=O)CN(C)S(=O)(=O)c1ccc2c(c1)CC(C)N2C(C)=O` (centres undefined) gave Pf growth 48h inactive, HCMV inh inactive, HCV inh inconclusive, Pf growth 96h 7.4µM, Sm TGR inh inactive and SARS PLpro yeast inactive.
For Cc1ccccc1C(=O)NNC(=O)CSc1nc(-c2ccccc2)cc(=O)[nH]1 the results were Pf growth 48h inactive, HCMV inh inconclusive, HCV inh inactive, Pf growth 96h inconclusive, Sm TGR inh inactive and SARS PLpro yeast inactive.
For COc1cc2c(=O)n(Cc3ccccc3)c(=O)n(CC(=O)NCc3ccco3)c2cc1OC the results were Pf growth 48h inconclusive, HCMV inh inactive, HCV inh inconclusive, Pf growth 96h 3.7µM, Sm TGR inh inactive and SARS PLpro yeast inactive.
O=C(CSc1ncc2c(n1)-c1cc(Cl)ccc1N(Cc1ccccc1)S2(=O)=O)Nc1ccc(F)cc1F was read as HCMV inh -98 and Sm TGR inh inactive.
`O=C(NCCCN1CCN(c2ccccc2F)CC1)C1CCN(S(=O)(=O)c2cccs2)CC1` gave Pf growth 48h inactive, HCMV inh -68, HCV inh inactive, Pf growth 96h inactive, Sm TGR inh inactive and SARS PLpro yeast inactive.
For OCC1(Cc2cccc(C(F)(F)F)c2)CCN(Cc2cc3ccccc3o2)CC1 the results were Pf growth 48h inconclusive, HCMV inh inactive, HCV inh inactive, Pf growth 96h inactive, Sm TGR inh inactive and SARS PLpro yeast inactive.
Screening CCOc1ccc(CCNC(=O)CSc2n[nH]c(N)n2)cc1OCC returned Pf growth 48h inactive, HCV inh inactive, Pf growth 96h inactive, Sm TGR inh inactive and SARS PLpro yeast inactive.
Screening O=C(CSc1nnc(CCCN2C(=O)c3cccc4cccc(c34)C2=O)n1-c1ccccc1)NCCCO returned Pf growth 48h inconclusive, HCMV inh inconclusive, HCV inh inactive, Pf growth 96h inactive, Sm TGR inh inactive and SARS PLpro yeast inactive.
For COc1ccc(S(=O)(=O)N2CCN(C(=O)/C=C/c3ccco3)CC2)cc1 the results were Pf growth 48h inconclusive, HCMV inh inactive, HCV inh inactive, Pf growth 96h inactive, Sm TGR inh 8.9µM and SARS PLpro yeast inactive.
Screening CCN(CC)C(=O)C(=O)c1cn(CC(=O)N2CCc3ccccc3C2)c2ccccc12 returned Pf growth 48h inconclusive, HCMV inh inconclusive, HCV inh inactive, Pf growth 96h inactive, Sm TGR inh 45µM and SARS PLpro yeast inactive.
For CC(C)=CCN1CCN(Cc2c[nH]c3ccccc23)CC1CCO (centres undefined) the results were Pf growth 48h inactive, HCMV inh inactive, HCV inh inactive, Pf growth 96h 2.9µM, Sm TGR inh inactive and SARS PLpro yeast inactive.
Screening Cn1nnc(NC(=O)c2ccco2)n1 returned Pf growth 48h inactive, HCMV inh inactive, HCV inh inactive, Pf growth 96h inactive, Sm TGR inh inactive and SARS PLpro yeast inactive.
Screening CCOC(=S)SCC(=O)Nc1nc(-c2ccc(Br)cc2)cs1 returned Pf growth 48h inactive, HCMV inh -99.5, HCV inh inconclusive, Pf growth 96h 3.29µM, Sm TGR inh inactive and SARS PLpro yeast inactive.
CCOC(=O)N1CCN(S(=O)(=O)N2CCCC(C(=O)NCc3ccc(C)cc3)C2)CC1 (centres undefined) was read as HCMV inh inactive.
`O=C(O)c1cc(-c2ccc(/C=C3/SC(=S)N(Cc4ccccc4)C3=O)o2)ccc1Cl` gave Pf growth 48h inactive, HCMV inh inactive, HCV inh inactive, Pf growth 96h inactive, Sm TGR inh 25µM and SARS PLpro yeast inactive.
CCOc1ccc(NC(=S)N2CCN(C/C=C/c3ccccc3)CC2)cc1 was read as Pf growth 48h inactive, HCMV inh inactive, HCV inh inconclusive, Pf growth 96h inactive, Sm TGR inh inactive and SARS PLpro yeast inconclusive.
O=C(Nc1ccc(NC(=S)NC(=O)c2ccco2)cc1)c1ccc(Br)cc1 was read as HCMV inh -78.
`CCCCNC(=O)c1nc2cc(C)c(C)cc2nc1-c1cccc(OC)c1` gave HCMV inh inactive.
CC(C)Oc1ccc(C(CC(=O)O)NC(=O)Cc2ccccc2)cc1 (centres undefined) was read as Pf growth 48h inactive, HCMV inh inactive, HCV inh inactive, Pf growth 96h inactive, Sm TGR inh inactive and SARS PLpro yeast inactive.
For COc1ccc(-c2cc(C(=O)OCC(=O)c3ccc(C)c([N+](=O)[O-])c3)c3ccccc3n2)cc1 the results were Pf growth 48h inactive, HCMV inh inactive, HCV inh inconclusive, Pf growth 96h inactive, Sm TGR inh inactive and SARS PLpro yeast inactive.
For O=c1[nH][nH]c(=O)c2nc(Nc3ccccc3)ncc12 the results were HCMV inh inactive and HCV inh inactive.
`CCOC(=O)c1sc(-c2ccc(Cl)cc2Cl)nc1O` gave Pf growth 48h inactive, HCMV inh inactive, HCV inh inactive, Pf growth 96h inactive, Sm TGR inh inactive and SARS PLpro yeast inactive.
For S=C(Nc1ccc(Oc2ccccc2)cc1)NC1CCCC1 the results were Pf growth 48h inactive, HCMV inh inactive, HCV inh inactive, Pf growth 96h inactive, Sm TGR inh inactive and SARS PLpro yeast inactive.
Screening Cc1ccc(C)c(C(=O)CN2C3=NCCCN3c3ccccc32)c1 returned Pf growth 48h 7.4µM, HCMV inh inconclusive, HCV inh inconclusive, Pf growth 96h 9.3µM, Sm TGR inh inactive and SARS PLpro yeast inconclusive.

Assay outcomes: PubChem BioAssay, National Center for Advancing Translational Sciences (NCATS)
